Data published in PubChem BioAssay AID463173 (ICCB-Longwood Screening Facility, Harvard Medical School, 2010).
Out of some 52,000 compounds screened, about 4,300 (8.3%) were called active. Rule as the data show it: active = survival mostly below about 52% (no sharp cut-off); inactive = mostly above about 56%. For the sample, actives were picked, then their nearest neighbours and some compounds at random.

Tested on: DeltatarO mutant
Assay: S. aureus survival, RN4220 and DeltatarO strains – OD600, teichoic acid synthesis inhibitors, primary screen (AID 463173)
Conditions: S. aureus RN4220 wild type/DeltatarO growth, OD600, 18 h, hits give low values, screened at 18.75 µg/mL (by protocol)

| Structure (SMILES) | survival |
| --- | --- |
| CC1CCc2c(sc3nc(-c4cc5ccccc5oc4=O)nc(Cl)c23)C1 (stereo unspecified) | 61% (inactive) |
| COc1cc2c(cc1NC(=O)COc1ccc(Br)cc1)oc1ccccc12 | 72% (inactive) |
| CCOc1ccc(NC(=O)CC2C(=O)N(c3ccc(Cl)cc3)C(=O)N2Cc2cccs2)cc1 (stereo unspecified) | 81% (inactive) |
| Cc1ccc(CCNC(=O)c2ccc3c(c2)nc2n3CCOC2)cc1 | 86% (inactive) |
| CC(C(=O)Nc1ccccc1C(F)(F)F)n1nc(-c2ccccc2)c2c(c1=O)CCCC2 (stereo unspecified) | 30% (active) |
| CCC(=O)NCc1nc2ccccc2n1Cc1ccccc1 | 122% (inactive) |
| COc1ccc(-c2cc(C(F)(F)F)n3nc(-c4ccc(Cl)cc4)cc3n2)cc1OC | 48% (inactive) |
| CSc1nc(C)cc(Nc2cccc(C(=O)O)c2)n1 | 63% (inactive) |
| Cc1cc(C)cc(NC(=O)Cn2c(=O)n(C(C)C)c(=O)c3oc4ccccc4c32)c1 | 48% (inactive) |
| CSc1ccc(-c2nc3cc(C)ccn3c2Nc2ccc(C)cc2)cc1 | 95% (inactive) |
| Cc1ccc(NC(=O)c2nc(S(C)(=O)=O)ncc2N(Cc2ccco2)Cc2ccco2)cc1C | 50% (inactive) |
| CC(=O)N1CCc2cc(Br)cc(S(=O)(=O)N3CCC(C(=O)Nc4cccc(C)c4C)CC3)c21 | 75% (active) |
| Fc1ccc(CNCCCSc2nnnn2-c2ccccc2)cc1 | 97% (inactive) |
| Cc1ccc(C(=O)N(Cc2sccc2C)C2CCS(=O)(=O)C2)cc1 (stereo unspecified) | 76% (inactive) |
| COc1ccc(NC(=O)CN2CCC(n3c(C)nc4cc(F)ccc43)CC2)c(OC)c1 | 104% (inactive) |
| CCOc1ccc(CCNC(=O)c2c(C)oc3ncn(C)c(=O)c23)cc1 | 84% (inactive) |
| Cc1cc(NS(=O)(=O)c2ccc(NC(=O)COc3cc(C)c(Br)cc3C(C)C)cc2)no1 | 13% (active) |
| CCCSc1nnc2c(n1)OC(c1cccs1)Nc1ccc(Br)cc1-2 (stereo unspecified) | 30% (active) |
| CC(C)c1ccc(NC(=O)C2CCCN2S(=O)(=O)c2ccc3nc(-c4ccccc4)[nH]c3c2)cc1 (stereo unspecified) | 44% (inactive) |
| O=C(Cn1ncc2c3ccccc3n(Cc3ccccc3F)c2c1=O)NCc1ccccc1Cl | 78% (inactive) |
| Cc1oc(-c2cccc(Cl)c2)nc1CN1CCC(C(=O)NCCCN2CCN(c3ccc(F)cc3)CC2)CC1 | 119% (inactive) |

| Structure (SMILES) | survival |
| --- | --- |
| COc1ccc(-n2nc3c(N4CCC(C(=O)NCCc5ccccc5)CC4)nnc(C)c3c2C)cc1 | 85% (inactive) |
| O=C(NCc1ccncc1)C1CCN(C(=O)c2cccc(Cl)c2)CC1 | 74% (inactive) |
| O=c1c2cnn(-c3ccc(F)cc3)c2ncn1Cc1ccc(F)cc1 | 106% (inactive) |
| COc1ccc(-c2cc3c(=O)n(CC(=O)Nc4ccccc4C(F)(F)F)ccn3n2)cc1OC | 86% (inactive) |
| O=C(Nc1c(Cl)cccc1Cl)c1cc(-c2ccc3c(c2)OCO3)on1 | 39% (active) |
| CC(C)c1nnc(N2C(=O)c3oc4ccccc4c(=O)c3C2c2ccccc2F)s1 (stereo unspecified) | 64% (inactive) |
| Cc1nn2c(=O)cc(COC(=O)COc3ccc(F)cc3)nc2s1 | 94% (inactive) |
| O=C(Nc1cccnc1)c1cccc(C(=O)Nc2cccnc2)c1 | 79% (inactive) |
| Cc1ccc2nc(Cl)c3cc(C(=O)NCCCN(C)Cc4ccccc4)sc3c2c1 | -9% (active) |
| COC(=O)c1c(Oc2ccc(Br)cc2)nnc(-c2ccccc2)c1-c1ccccc1 | 85% (inactive) |
| CC(=O)N1c2ccccc2N(C)C(=O)C1(C)C | 88% (inactive) |
| CCOC(=O)c1c(Nc2ccc(C)cc2)nnc(-c2ccccc2)c1-c1ccccc1 | 1% (active) |
| Cc1cccc(-c2nc3c4ccccc4nc(NCc4ccccc4Cl)n3n2)c1 | 138% (inactive) |
| CCn1nc(CCC(=O)O)c2ccccc2c1=O | 80% (inactive) |
| CCc1ccc(-n2c(=O)c3cccnc3n2CC(=O)N(CC)c2cccc(C)c2)cc1 | 94% (inactive) |
| Cc1cccc(NC(=O)CSc2nc3c(sc4ccccc43)c(=O)n2CCCC(=O)NC2CCCC2)c1 | 87% (inactive) |
| O=C(CSc1nc2c([nH]c3ccccc32)c(=O)n1-c1ccc(F)cc1)NC1CCCCC1 | 83% (inactive) |
| O=C(NC1CCCCC1)N1CCN(c2ccccn2)CC1 | 94% (inactive) |
| CCOC(=O)c1c(C)[nH]c(C)c1S(=O)(=O)N1CCC(C(=O)Nc2ccc(C)c(N(C)C)c2)CC1 | 84% (inactive) |
| CCOc1ccc(NC(=O)c2cnn3c2NC(C)=C(C(=O)Nc2ccc(Cl)cc2)C3c2ccc(OC)c(OC)c2)cc1 (stereo unspecified) | 59% (inactive) |
| Fc1ccc(-c2noc3ncnc(NCc4ccc(Cl)cc4)c23)cc1 | 84% (inactive) |

| Structure (SMILES) | survival |
| --- | --- |
| CCCCOc1ccccc1NC(=O)Cn1c(-c2cncs2)nc2ccccc21 | 49% (active) |
| CCOc1ccccc1CNC(=O)c1cc(-c2ccc(C)c(C)c2)nc2ccccc12 | 74% (inactive) |
| O=C(Cn1c(=O)n(-c2ccccc2)c(=O)c2c3c(sc21)CCCC3)Nc1ccc(F)cc1 | 98% (inactive) |
| CCOC(=O)c1c(NC(=O)c2cc(-c3ccc(Cl)cc3)on2)sc2c1CCCC2 | 68% (inactive) |
| COc1ccc(/C=C/c2nc(C#N)c(N3CCN(c4ccccc4)CC3)o2)cc1OC | 88% (inactive) |
| COc1ccccc1CN1C(=O)C(=O)c2cccc(C)c21 | 103% (inactive) |
| Cc1ccc(C2=CC(c3ccccc3F)n3c(nc4ccccc43)N2)cc1C (stereo unspecified) | 70% (inactive) |
| Cc1cc(C)cc(NS(=O)(=O)c2ccc3[nH]cc(C(=O)N(C)Cc4ccccc4)c(=O)c3c2)c1 | 102% (inactive) |
| COc1ccc(-n2nc(C(=O)N3CCN(c4cccc(C)c4)C(C)C3)c3c4ccccc4n(C)c3c2=O)cc1 (stereo unspecified) | 76% (inactive) |
| CCOC(=O)c1ccc(NC(=O)c2nc(SC(C)C)ncc2Cl)cc1 | 107% (inactive) |
| Cc1ccc(S(=O)(=O)N2C(=O)CCC2C(=O)N2CCCC2)cc1 (stereo unspecified) | 97% (inactive) |
| CC(=O)N/C(N)=N\c1nc(C)c2ccc(C)cc2n1 | 73% (inactive) |
| CCc1ccccc1NC(=O)[C@@H](c1ccccc1)N1Cc2ccccc2C1=O | 4% (active) |
| CCc1nnc2c3ccccc3nc(N3CCN(c4cc(Cl)ccc4C)CC3)n12 | 104% (inactive) |
| O=C(CN(c1ccc(Cl)c(C(F)(F)F)c1)S(=O)(=O)c1ccccc1)N1CCc2ccccc2C1 | 42% (inactive) |
| Cc1nc(CC(=O)Nc2ccc(C)c(C)c2)cs1 | 40% (active) |
| CCOC(=O)c1ccc2c(c1)N(CC#N)C(=O)C(C)(C)O2 | 94% (inactive) |
| Cc1cc(-n2c(C)nc3ccccc3c2=O)ccc1NC(=O)c1cccc([N+](=O)[O-])c1C | 0% (active) |
| CCc1ccc(S(=O)(=O)c2nnn3c2nc(N(C)Cc2ccccc2)c2cc(Cl)ccc23)cc1 | 82% (inactive) |
